Sampled rows, rich in hits. Any-hit rate of the full collection: about 7.5%.
FMDV antiviral: foot and mouth disease virus antiviral activity; FMDV antiviral cell-based qHTS; Potency, µM (titrated, usually from 57.9 µM), for inactives: top-dose activity change, negative = inhibition, hits mostly inhibitors; hit rate 1.2% among 410,000; AID 1159524; calls by dose curve; tested in HEK293T cells; further: read-out not given here; potency means the concentration at half of the fitted maximal effect; nearly all actives have a fitted effect of over 45% in size
Vaccinia Venus: vaccinia inhibition (Venus reporter); hit rate 0.46% among 330,000; Vaccinia virus Venus reporter expression, fluorescence; Potency, µM (highest dose often 36.5 µM), without a hit: at the highest dose activity change, negative = inhibition, usual class: inhibitors; AID 720580; calls by dose curve; tested in A549 cells; further: potency means the concentration at half of the fitted maximal effect; nearly all actives have a fitted effect of over 30% in size
VACV mCherry inh: inhibitors of vaccinia virus infection (mCherry reporter signal). Vaccinia virus mCherry reporter infection, fluorescence. Potency, µM (top dose mostly 36.5 µM), without a hit: at the top dose activity change, negative = inhibition, hits mostly inhibitors. hit rate 0.63% among 310,000. AID 720579; calls by dose curve; tested in A549 cells; further: potency means the concentration at half of the fitted maximal effect; nearly all actives have a fitted effect of over 35% in size
FBPA Giardia inh: blocks Giardia fructose-bisphosphate aldolase activity | A8B2U2 | purified Giardia FBPA | hit rate 0.71% among 290,000 | Potency, µM (top dose mostly 59.6 µM), for the others: at the top dose activity, negative = inhibition, hits mostly inhibitors; further: potency means the concentration at half of the fitted maximal effect; nearly all actives have a fitted effect of over 55% in size
Target sequence (A8B2U2 whole entry, looked up): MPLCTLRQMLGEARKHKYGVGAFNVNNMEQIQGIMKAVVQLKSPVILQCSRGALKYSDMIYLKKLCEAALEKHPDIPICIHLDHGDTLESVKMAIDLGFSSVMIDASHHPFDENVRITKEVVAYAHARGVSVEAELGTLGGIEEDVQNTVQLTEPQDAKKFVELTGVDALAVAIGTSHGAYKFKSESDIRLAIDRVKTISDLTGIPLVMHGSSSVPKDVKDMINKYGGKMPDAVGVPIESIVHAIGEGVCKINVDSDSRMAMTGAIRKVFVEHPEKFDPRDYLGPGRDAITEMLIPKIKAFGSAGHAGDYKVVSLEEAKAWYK
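40 nM FBPA preincubated 10 min at RT with compound (up to 57.5 uM final), then substrate plus GAPDH/TPI/NAD/arsenate coupling and diaphorase/resazurin added. Fluorescence read after 20 min at RT, 525/598 nm.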
HCV inhibitor: HCV inhibition; Potency, µM (titrated, usually from 41.8 µM), for the others: at the highest dose activity change, negative = inhibition, most hits filed as inhibitors; Huh7.5.1 HCVcc-Cre infection, luciferase reporter, 44 h; hit rate 3.4% among 340,000; AID 651820; further: potency means the concentration at half of the fitted maximal effect
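A cell-based infection assay in which seeded cells (1,000 per well) receive test compound after 4 h, are inoculated with HCVcc-Cre at approximately 0.5 moi, and are incubated 44 h before luminescence detection.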
HCMV inh: blocks human cytomegalovirus replication | HFF cells, HCMV-luciferase reporter, 72 h; active compounds read low | activity change, negative = inhibition, % at 57.5 µM | hit rate 4.5% among 410,000 | AID 1259415; in the data active means activity change below about -60%; inconclusive means no clear call, values can overlap the other calls; inactive means above about -39%
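Compounds were evaluated in HFFs infected with an HCMV luciferase reporter virus (MOI 1 PFU/cell). Luciferase in lysates collected 72 h post infection served as the replication measure.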
* hit, by the source's call; i = inactive; ? = inconclusive; / = not tested or not shown; [ ] = remark or other dose. Unless noted, the call rests on the fitted dose curve; in most records, active means well fitted curve in the direction sought with a large enough effect; inconclusive means small, poorly fitted or top-dose-only effect, or another doubt; inactive means no such curve, though single readings can be large; an effect the other way counts as inactive or inconclusive. On the % scale 0 is the no-effect control and ±100 the full control effect.

SMILES	FMDV antiviral	Vaccinia Venus	VACV mCherry inh	FBPA Giardia inh	HCV inhibitor	HCMV inh
O=C(O)Cn1c(CCS(=O)(=O)c2ccc(Br)cc2)nc2ccccc21	-1%	-12%	i	1%	21%	-13
Cc1c(NC(=O)/C(C#N)=C/c2ccc(-c3cc(Cl)ccc3Cl)o2)c(=O)n(-c2ccccc2)n1C	-12%	?	-16%	0%	?	?
C[C@H](CO)N1C[C@H](C)[C@@H](CN(C)C(=O)NC2CCCCC2)Oc2c(NC(=O)C3CC3)cccc2C1=O	50%	-18%	i	/	40%	-100*
Cc1cc(C)c[n+](CC(=O)c2ccc(-c3ccccc3)cc2)c1	?	-21%	-19%	-5%	?	-77*
CC(=NNc1nc2ccccc2o1)c1ncccn1	-4%	?	0.71µM*	/	3.5µM*	-77*
Cc1ccc(N2CC(C(=O)NC3CCCCCC3)CC2=O)cc1 (stereo not given)	-18%	-7%	-1%	/	/	-64*
O=C(CN1CCCC1)Nc1ccc(OC(F)(F)F)cc1	27%	-19%	-12%	?	-13%	38
O=S(=O)(c1ccccc1)N1CCC(c2noc3ccccc23)CC1	/	/	/	/	/	-13
COc1ccc(C(=O)/C(C#N)=N/Nc2ccccc2[N+](=O)[O-])cc1	-17%	-15%	i	0%	4%	-10
COc1ccc(OC)c(-c2cc(C(=O)Nc3ccccc3C(N)=O)c3ccccc3n2)c1	?	/	/	/	10µM*	10
Cn1nnnc1SCCNCc1ccccc1OCc1ccccc1Cl	?	-3%	i	-10%	?	?
Cc1ccccc1NC(=O)c1cccc(S(C)(=O)=O)c1	7%	-4%	i	0%	15%	-102*
Cc1ccc(Nc2nc3c(c(=O)[nH]2)CCCC3)cc1	32%	-2%	i	-10%	?	22
COc1cc(C2c3cc4c(cc3OC(NNC(N)=O)C2C)OCO4)cc(OC)c1OC (stereo not given)	-14%	?	-20%	/	?	-86*
O=C(Nc1cccc(C(F)(F)F)c1)Nc1ccc2snnc2c1	-27%	?	?	/	/	-105*
O=c1cc(-c2ccccc2)n2c(SCc3cccc([N+](=O)[O-])c3)nnc2[nH]1	-6%	-3%	i	/	/	-40
Cc1c(Cl)cccc1NC(=O)CSc1nc(=O)n(Cc2ccco2)c2c1CCC2	0%	?	?	/	/	?
COc1ccc(OC)c(-c2nc3ccccc3nc2-c2ccccc2)c1	?	7%	-14%	14%	-17%	29
O=[N+]([O-])c1cc([N+](=O)[O-])c(Oc2cc(F)ccc2F)cc1NN1CCCCC1	-17%	-7%	?	0%	2%	-85*
COCCn1c(C)cc(O)c(C(c2cccc(F)c2)N2CCN(c3ccccc3)CC2)c1=O (stereo not given)	-15%	-10%	-13%	/	/	-2
Cc1ccc(C2=NO[C@@](CC(=O)O)(C(=O)Nc3ccc4c(c3)OCCO4)C2)cc1	7%	-6%	-3%	-19%	17%	4
CC(C)(C)OC(=O)N(Cc1ccccc1)Cc1ccc(OCc2cccc(NC(=O)C3CC3)c2)cc1	14µM*	?	?	/	?	?
COc1ccc(OC)c(NC(=O)c2oc3c(c2C)-c2nn(Cc4ccc(Cl)cc4)cc2CC3)c1	-2%	-22%	-21%	/	/	?
CCOC(=O)c1ccc(NC(=O)c2ccc(CN3CCc4ccccc4C3)cc2)cc1	?	-12%	-12%	-14%	1.4µM*	-33
CN1C[C@@H]2[C@@H]3C(=O)N(Cc4ccccc4)C(=O)[C@@H]3[C@](Cc3ccccc3)(C1=O)N2C(=O)c1ccccc1	58%	?	?	/	19%	-32
SMILES	FMDV antiviral	Vaccinia Venus	VACV mCherry inh	FBPA Giardia inh	HCV inhibitor	HCMV inh
CC(C)CC(CSc1ccc(Br)cc1)N1CCN(CCc2ccccc2)CCC1=O (stereo not given)	/	/	/	1%	/	/
CCOC(=O)Nc1ccc2c(c1)C(=NNC(N)=S)c1ccccc1-2	?	16µM*	11µM*	/	?	?
Cc1ccc(OCC(=O)N/N=C/c2cccc3cccnc23)cc1	-6%	11%	?	/	-17%	-11
CCN(CC)c1ccc(C(=O)Nc2ccc3nc(N(CC)CC)cc(C)c3c2)cc1	-27%	-11%	7%	/	/	-67*
O=S(=O)(Nc1ccc2c3c(cccc13)CC2)c1ccc(F)cc1	7%	-17%	/	-15%	-7%	-61*
Cc1noc(C)c1-c1ccc2ncnc(NCc3cccc(Cl)c3)c2c1	/	/	/	-3%	/	/
C[C@@]12C=Cc3occc3[C@H]1CC[C@@]13C[C@@H](CC[C@H]12)[C@@](O)(CO)C3	/	/	/	0%	/	/
CCNC(=S)N/N=C(\C)c1ccc(N2CCOCC2)cc1	-8%	-14%	i	-16%	?	-16
COc1cccc(C(=O)NCCSc2c(C)[nH]c3ccccc23)c1OC	?	-14%	?	-10%	13µM*	-32
Cc1ccc(NS(=O)(=O)c2ccc(Br)s2)nc1	36%	-6%	-16%	7.9µM*	3.5µM*	?
CCn1c(=O)c([N+](=O)[O-])c(NCCCn2ccnc2)c2ccccc21	-11%	-17%	i	5%	5%	-65*
O=C(NC1CCCCC1)c1ccc(CSc2nc3cccnc3n2Cc2cccc(F)c2)cc1	?	-12%	-22%	/	/	-36
CCOc1cc2c(c3c1C(c1ccccc1)N(S(=O)(=O)c1ccc(C)cc1)C3)C(=O)C=CC2=O (stereo not given)	?	?	-24%	/	/	-4
COc1ccc(CNC(=O)C2CCN(C(=O)c3csc(Nc4ccc(C)cc4)n3)CC2)cc1	25µM*	-28%	?	0%	11µM*	-7
NCCCC(=O)N1c2ccccc2Sc2ccc(Cl)cc21	-23%	-19%	-25%	9%	5µM*	23
O=C(O)Cn1nnc(COc2ccccc2)n1	-21%	-10%	-3%	-8%	2%	-30
COC(=O)N/N=C/c1ccccc1Cl	-5%	-5%	i	-2%	3%	-75*
Cc1cc(C)c2c(-n3cccc3)c(C(=O)NCCCN3CCCCC3C)sc2n1 (stereo not given)	-11%	-8%	-12%	/	/	49
CCC(CC)c1nnc(NC(=O)c2cc([N+](=O)[O-])ccc2N2CCCCC2)s1	19%	7%	-3%	14%	7.1µM*	-34

Source: PubChem
